From PubChem
KB-3-1 tox – qHTS assay for MDR1-selective chemotherapeutics: Primary screen using the parental adenocarcinoma cell KB-3-1. Potency, µM (highest dose often 46.1 µM), most hits filed as cytotoxic. actives 1.4% (n = 400,000). KB-3-1 viability, CellTiter-Glo ATP luminescence, 72 h. AID 1347075, 2019; note: nearly all actives have a fitted effect of over 60% in size
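Screening of KB-3-1 cells (DMEM, 10% FBS, phenol-red free) ran from lowest to highest compound concentration; after 72 h at 37 °C viability was read luminescently and curves fitted.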
KB-V1 MDR tox – qHTS assay for MDR1-selective chemotherapeutics: Primary screen using the drug-selected MDR subline cells KB-V1. KB-V1 MDR cells viability, CellTiter-Glo, 72 h. actives 3.4% (n = 400,000). Potency, µM (titrated, usually from 46.1 µM), actives largely listed as cytotoxic; note: nearly all actives have a fitted effect of over 60% in size
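In this primary screen, KB-V1 cells overexpressing P-gp are incubated with library compounds (lowest to highest concentration) for 72 h at 37 degrees C before a luminescent ATP viability read.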
SW480 rerep – A quantitative high throughput screen for small molecules that induce DNA re-replication in SW480 colon adenocarcinoma cells; SW480 DNA re-replication, Hoechst DNA content imaging, 48 h; Potency, µM (doses to about 46.1 µM), hits mostly activators; actives 1.8% (n = 340,000); AID 624297, 2012; note: nearly all actives have a fitted effect of over 55% in size
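Image-based read-out: total Hoechst fluorescence of nuclei (405 nm excitation, 500-530 nm emission), with hits raising the fraction of high-intensity nuclei. SW480 colon cells incubated 48 hr with compounds at 37 C.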
MCF10A rerep – A quantitative high throughput screen for small molecules that induce DNA re-replication in MCF 10a normal breast cells. MCF 10A DNA re-replication, Hoechst nuclear intensity, 48 h. Potency, µM (doses to about 46.1 µM), usual class: activators. actives 2.9% (n = 350,000). AID 624296, 2012; note: nearly all actives have a fitted effect of over 50% in size
ELG1 repair inh – qHTS screen for small molecules that inhibit ELG1-dependent DNA repair in human embryonic kidney (HEK293T) cells expressing luciferase-tagged ELG1 | actives 2.3% (n = 330,000) | Potency, µM (series often up to 46.1 µM), most hits filed as inhibitors | AID 504467, 2011 | HEK293T ELG1-luciferase reporter, luminescence, 16 h; DNA damage induced by 5-fluorouridine; note: nearly all actives have a fitted effect of over 55% in size
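In this reporter screen, reduction of luminescence relative to DMSO vehicle indicated activity. Compounds and 5-fluorouridine were added together to 2,000 cells per well, incubated for 16 hr at 37 °C, then developed with ONE-Glo.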
Of the large screens only hits and unclear results are named; the others gave an inactive call. Shown are actives, neighbours in structure and some others; about 8.1% of the full set was active somewhere. Calls come from the whole dose curve; as a rule, active = well fitted curve in the direction sought with a large enough effect; inconclusive = small, poorly fitted or top-dose-only effect, or another doubt; inactive = no such curve, though single readings can be large; an effect the other way counts as inactive or inconclusive.

Cc1oc2ncn(C)c(=O)c2c1C(=O)Nc1ccc(F)cc1	none (no result: SW480 rerep, MCF10A rerep, ELG1 repair inh)
Cc1ccc(N(CC(=O)NCc2ccc(F)cc2)S(=O)(=O)c2c(C)n[nH]c2C)cc1	KB-3-1 tox inconclusive
Cc1cccc(NC(=O)c2ccc(C3SCC(=O)N3CCc3ccccc3)cc2)c1 (configuration not stated)	KB-3-1 tox inconclusive, KB-V1 MDR tox inconclusive, MCF10A rerep inconclusive, ELG1 repair inh 26µM
O=C(NCc1ccc2c(c1)OCO2)c1ccc(CSCc2ccc(Cl)cc2)o1	KB-V1 MDR tox 21µM, MCF10A rerep inconclusive
COc1ccc(S(=O)(=O)N2CCc3ccccc32)cc1C(=O)N1CCN(C=O)CC1	none
N#C/C(=C\c1cn(CC(=O)O)c2ccccc12)C(=O)NCc1ccccc1	KB-V1 MDR tox inconclusive, ELG1 repair inh inconclusive
NCC(c1ccccc1)(c1ccccc1)c1ccccc1	KB-3-1 tox inconclusive, KB-V1 MDR tox 21µM, SW480 rerep inconclusive, ELG1 repair inh inconclusive
CN1CCN(c2cc3c(nn2)Oc2ccccc2N3C)CC1	none (no result: KB-3-1 tox, KB-V1 MDR tox, ELG1 repair inh)
CC1CCCCC1NC(=O)CSc1nnc(-c2ccco2)n1N (configuration not stated)	none (no result: SW480 rerep, MCF10A rerep, ELG1 repair inh)
Cc1ccc(S(=O)(=O)CC(=O)Nc2ccc(S(=O)(=O)Nc3ccccn3)cc2)cc1	MCF10A rerep 1.5µM
NS(=O)(=O)c1ccc(CCNC(=O)c2ccc(C#CC3(O)CCCCC3)cc2)cc1	KB-3-1 tox inconclusive, ELG1 repair inh 6.5µM
COc1ccccc1NC(=S)N(CCc1ccc(OC)c(OC)c1)Cc1ccccn1	KB-V1 MDR tox inconclusive
CCOC(=O)c1c(C)c(C(=O)Nc2cc(F)ccc2F)c(C)n1C	KB-3-1 tox 10µM, KB-V1 MDR tox 2.6µM, SW480 rerep 23µM, MCF10A rerep 10µM
CCc1sc(-c2cc3cccc(OC)c3oc2=O)nc1-c1ccccc1	KB-V1 MDR tox inconclusive (no result: SW480 rerep, MCF10A rerep, ELG1 repair inh)
CCOC(=O)c1cccc(NS(=O)(=O)c2ccc3[nH]c4c(c3c2)CCCC4)c1	none (no result: SW480 rerep, MCF10A rerep, ELG1 repair inh)
CCOC(=O)N1CCC(NC(=O)c2c(C)nn(-c3cccc(C)c3)c2-n2cccc2)CC1	none (no result: SW480 rerep, MCF10A rerep, ELG1 repair inh)
CSc1ccc(Cl)c(C(=O)Nc2cc(S(=O)(=O)N3CCOCC3)ccc2N2CCOCC2)c1	ELG1 repair inh 18µM
CCCCn1c(CNC(=O)C23CC4CC(CC(C4)C2)C3)nnc1SCC(=O)Nc1ccccc1	none (no result: SW480 rerep, MCF10A rerep, ELG1 repair inh)
CCCCNc1nc(Nc2ccc(C)c(Cl)c2)c2cnn(C)c2n1	SW480 rerep inconclusive, MCF10A rerep inconclusive, ELG1 repair inh 18µM
COc1ccc(C)cc1NC(=O)CSc1nc2scc(C)c2c(=O)[nH]1	SW480 rerep inconclusive, MCF10A rerep 18µM
CC(C)NC(=O)C1(C)CCN1Cc1cccc(C#N)c1 (configuration not stated)	none (no result: SW480 rerep, MCF10A rerep, ELG1 repair inh)
CCCCCCN1C=C/C(=C\C=C(C#N)C#N)c2ccccc21	KB-3-1 tox 16µM, KB-V1 MDR tox inconclusive, ELG1 repair inh inconclusive
CC(=O)c1ccc(NS(=O)(=O)c2ccccc2)cc1	ELG1 repair inh inconclusive
Cc1cccc(N2CCN(C(=O)CC(NC(=O)c3ccccc3)c3ccccc3)CC2C)c1 (configuration not stated)	KB-3-1 tox inconclusive, KB-V1 MDR tox 3.7µM
Cc1ccc2c(=O)cc(C(=O)Nc3sc4c(c3C(=O)NCc3ccco3)CCC4)oc2c1	KB-3-1 tox inconclusive (no result: SW480 rerep, MCF10A rerep, ELG1 repair inh)
COc1ccc(CN(C)C[C@H]2OCCCC[C@@H](C)Oc3ccc(NS(C)(=O)=O)cc3C(=O)N([C@H](C)CO)C[C@@H]2C)cc1	KB-V1 MDR tox inconclusive (no result: SW480 rerep, MCF10A rerep, ELG1 repair inh)
COC(=O)[C@]12CCCCC=C1N(CCc1ccc(OC)c(OC)c1)C(=O)[C@H](CC(=O)NCCc1ccccc1OC)C2	KB-V1 MDR tox 16µM (no result: SW480 rerep, MCF10A rerep, ELG1 repair inh)
Cc1ccc(C(=O)NCC(=O)N(C)Cc2ccc(Cl)cc2Cl)s1	KB-V1 MDR tox 16.4µM
CN(C(=O)NC1CCCCC1)[C@H]1C[C@H]2c3[nH]c4ccccc4c3CCN2C(=O)[C@H]1CO	KB-3-1 tox 6.5µM (no result: SW480 rerep, MCF10A rerep, ELG1 repair inh)
O=C1c2ccc([N+](=O)[O-])cc2C(=O)N1c1ccc(Cl)cn1	none
COCC(C)NC(=O)c1cc(S(=O)(=O)N2CCCCC2)ccc1N1CCOCC1 (configuration not stated)	KB-3-1 tox inconclusive
CN(CC(=O)Nc1ccccc1Br)C(=O)CN1CCN(c2ccccc2Cl)CC1	none (no result: KB-3-1 tox, KB-V1 MDR tox)
c1ccc(CN2C3=NCCN3c3ccccc32)cc1	SW480 rerep inconclusive
CCc1nc2c(OCc3c(C)noc3C)cccn2c1N(C=O)Cc1ccc(OC)cc1	none (no result: SW480 rerep, MCF10A rerep, ELG1 repair inh)
CCOC(=O)/C(=N\Nc1ccccc1)P(=O)(c1ccccc1)c1ccccc1	KB-V1 MDR tox 11.6µM
CCc1ccc2[nH]c3nc(SCC(=O)NCC4CCCO4)nnc3c2c1 (configuration not stated)	KB-V1 MDR tox inconclusive
CC(C)CC(=O)/C=C/n1c(=S)oc2ccccc21	KB-3-1 tox inconclusive, KB-V1 MDR tox inconclusive, SW480 rerep 8.2µM, MCF10A rerep 3.7µM, ELG1 repair inh inconclusive
Cc1ccc(C)c(C(=O)c2ccccc2NC(=O)c2ccccn2)c1	KB-3-1 tox inconclusive, KB-V1 MDR tox inconclusive, SW480 rerep inconclusive, MCF10A rerep 7.3µM
COc1ccc(/C=C\C(=O)c2c(O)ccc3c(C)cc(=O)oc23)cc1OC	KB-3-1 tox 16.4µM, KB-V1 MDR tox 20.6µM, SW480 rerep inconclusive, MCF10A rerep inconclusive
O=C1NC[C@H](Cc2ccccc2)N(CCc2cccc(F)c2)C1=O	KB-V1 MDR tox inconclusive
N#Cc1c2n(c3c(=O)n(Cc4ccccc4Cl)cnc13)CCCCC2	KB-3-1 tox inconclusive, MCF10A rerep 12µM, ELG1 repair inh inconclusive
CCCCCN(C(=O)CCC(=O)OCC(=O)N(C)Cc1ccc(C)cc1)c1c(N)n(CCCC)c(=O)[nH]c1=O	KB-V1 MDR tox inconclusive
Cc1ccc(NS(=O)(=O)c2ccc(Cl)c(NC(=S)NC(=O)C3CCCCC3)c2)cc1Cl	MCF10A rerep 8.2µM
CCc1ccc([C@@H]2C[C@H]3[C@@H](CN2S(=O)(=O)c2ccc(C)cc2)C(=O)C[C@@H](c2ccccc2F)N3S(=O)(=O)c2ccc(C)cc2)cc1	none (no result: SW480 rerep, MCF10A rerep, ELG1 repair inh)
Cc1ccc(-c2nc(N3CCN(C)CC3)c3ccccc3n2)cc1	SW480 rerep inconclusive
Cc1cccc(C)c1NC(=O)CCCSc1nnc(-c2ccc(F)cc2)n1-c1ccccc1	KB-3-1 tox 16µM, KB-V1 MDR tox 2.3µM, MCF10A rerep inconclusive, ELG1 repair inh 16µM
CCc1nc2ccc(C(=O)NCCCN(C)C)cn2c1N(C)Cc1ccc(OC)cc1	KB-V1 MDR tox inconclusive (no result: SW480 rerep, MCF10A rerep, ELG1 repair inh)
COc1ccccc1C(=O)NC(=S)NNC(=O)c1sc2ccccc2c1Cl	MCF10A rerep 5.2µM
CCOc1ccccc1C(=O)Nc1cc(OC)ccc1OC	KB-V1 MDR tox 14.6µM, ELG1 repair inh inconclusive
NC(=NCCc1ccc(Cl)cc1)NS(=O)(=O)c1ccccc1	none
O=C(C[C@H]1CC[C@H]2[C@@H](COC[C@H](O)CN2Cc2ccccc2)O1)NCCCN1CCOCC1	none (no result: SW480 rerep, MCF10A rerep, ELG1 repair inh)
CCN(CC)c1ccc(C2NC(=O)c3ccccc3N2)cc1 (configuration not stated)	KB-3-1 tox 4.1µM, KB-V1 MDR tox 2.3µM, SW480 rerep 10µM, MCF10A rerep 5.8µM (no result: ELG1 repair inh)
